TMEM16A act: activators or potentiators of mouse TMEM16A chloride channel | Q8BHY3 | HEK293 TMEM16A/YFP-H148Q/I152L, iodide quench fluorescence; stronger effect = lower value | B-score at 10 µM | 340,000 tested, 0.3% active | AID 623877;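 active means fluorescence-ratio B-score plate-corrected deviation score at least 3 library SD below zero, with starting fluorescence score within 5 deviations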;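 further: channel opened by trigger with iodide after compound preincubation; score built on the fluorescence ratio of max minus min over baseline; more negative score means more quench and so TMEM16A activation or potentiation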
Target sequence (Q8BHY3 whole entry, looked up): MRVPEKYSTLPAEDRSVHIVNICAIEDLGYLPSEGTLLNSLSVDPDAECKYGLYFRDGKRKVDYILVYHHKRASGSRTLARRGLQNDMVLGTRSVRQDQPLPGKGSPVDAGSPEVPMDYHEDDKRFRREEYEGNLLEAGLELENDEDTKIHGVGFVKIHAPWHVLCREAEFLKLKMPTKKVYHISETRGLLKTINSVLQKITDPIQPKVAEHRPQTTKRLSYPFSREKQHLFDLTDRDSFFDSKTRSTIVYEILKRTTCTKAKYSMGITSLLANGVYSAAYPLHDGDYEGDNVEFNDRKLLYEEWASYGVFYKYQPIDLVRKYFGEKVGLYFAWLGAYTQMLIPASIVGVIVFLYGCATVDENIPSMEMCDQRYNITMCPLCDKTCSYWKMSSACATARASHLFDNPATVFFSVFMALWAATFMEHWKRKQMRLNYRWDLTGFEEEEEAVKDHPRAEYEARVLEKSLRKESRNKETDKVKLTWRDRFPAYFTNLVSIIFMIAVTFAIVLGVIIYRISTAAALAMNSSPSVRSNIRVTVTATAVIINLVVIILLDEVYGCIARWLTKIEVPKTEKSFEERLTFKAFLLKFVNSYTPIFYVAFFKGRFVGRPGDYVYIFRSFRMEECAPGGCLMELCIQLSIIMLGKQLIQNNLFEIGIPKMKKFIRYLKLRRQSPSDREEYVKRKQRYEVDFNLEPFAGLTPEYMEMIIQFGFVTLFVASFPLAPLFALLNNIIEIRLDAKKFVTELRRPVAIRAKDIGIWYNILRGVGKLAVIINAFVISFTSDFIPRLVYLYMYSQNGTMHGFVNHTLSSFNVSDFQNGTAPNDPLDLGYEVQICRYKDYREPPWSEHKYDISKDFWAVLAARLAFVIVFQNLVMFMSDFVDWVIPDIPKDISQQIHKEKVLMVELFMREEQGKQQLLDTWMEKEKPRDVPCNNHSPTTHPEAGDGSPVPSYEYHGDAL
MPTP block: permeability transition pore inhibition | isolated mouse mitochondria, Ca2+ swelling absorbance, 30 min | inhibition, % at 10 µM | 360,000 tested, 1.4% active;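 active means inhibition of 50% or more, scaled per plate between neutral and stimulator controls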
CRFBP-R2 block: antagonists of CRF-binding protein/CRF-R2 receptor complex. HEK293 CRF-R2/CRF-BP, CRF-induced calcium fluorescence. inhibition, % at 11.8 µM. 350,000 tested, 0.59% active;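 active means inhibition of the ligand-induced calcium signal above about 50% at the single tested concentration, limit read from the data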
NR3A LBD binder: modulators (binders) of human NR3A ligand-binding domain; NR3A LBD differential scanning fluorimetry, Tm shift; 0% = protein alone, 100% = glycine-bound protein; 340,000 tested, 2.5% active; Tm shift relative to glycine control, % at 25 µM;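 active means melting temperature shift of at least 10% of the positive control shift, at one fixed dose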
ANO1 block: blocks the mouse calcium-activated chloride channel TMEM16A; HEK293 TMEM16A/YFP iodide influx fluorescence, ionomycin; normalized B-score (activity score, 25-100; higher = stronger inhibition) at 10 µM; 310,000 tested, 1.2% active;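 active means ratio plate-corrected score three or more library SD toward inhibition, starting fluorescence score within five deviations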;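 further: score derived from kinetic fluorescence span divided by baseline fluorescence per well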
CRFBP-R2 agonist: agonists of human CRF-binding protein/CRF-R2 receptor complex. 350,000 tested, 0.46% active. activation, % at 13.2 µM. HEK293 CRF-R2/CRF-BP, calcium dye fluorescence (FLIPR); percent of saturating CRF peptide response;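 active means activation of at least 50%, plus an integration ratio under a set limit after plate pattern correction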
A number is an active result; – = inactive; · = no result shown. In the library only some 5.1% were active in any assay of this set; here they are far more common.

SMILES | TMEM16A act | MPTP block | CRFBP-R2 block | NR3A LBD binder | ANO1 block | CRFBP-R2 agonist
O=C(O)c1ccc(NC2=C/C(=N/S(=O)(=O)c3ccccc3)c3ccccc3C2=O)cc1 | – | – | – | – | · | –
CN(C)c1ccc(C(=O)NCc2ccc3c(c2)CCO3)cc1 | – | – | – | 10.3 | – | –
CCOC(=O)/C(=N\Nc1cccc(Cl)c1)Sc1nnc(-c2ccc(OC)cc2)n1C | – | – | – | 13 | – | –
O=[N+]([O-])c1ccc(O)c(/C=N/n2c(CO)nc3ccccc32)c1 | – | – | – | – | – | –
COc1ccc(C(=O)N2CCCC(Nc3ccc(F)c(F)c3)C2)c(OC)n1 (stereo unspecified) | – | – | – | – | – | –
COc1cccc(CN(C)C(=O)c2cc(COc3c(F)cccc3F)on2)c1 | – | – | – | – | – | –
Cc1ccc(S(=O)(=O)N(CC(=O)N2CCC(C)CC2)c2cccc(C)c2)cc1 | – | – | – | – | 25 | –
COc1cc2nc(NC(=O)c3ccco3)sc(=O)c2cc1OC | – | – | – | 14.8 | – | –
O=C1C=C(c2ccccc2)OC(c2ccccc2)O1 (stereo unspecified) | – | – | – | – | – | –
Nc1c(S(=O)(=O)c2ccccc2)c2nc3ccccc3nc2n1Cc1ccco1 | – | – | – | – | – | 65
COC(=O)CCCn1nc(NC(=O)c2ccco2)cc1C | – | – | – | – | – | –
COc1ccc(NS(=O)(=O)c2ccc(NC(=S)NC(=O)C(C)C)cc2)cc1 | – | – | – | – | 25 | –
CC(C)NS(=O)(=O)c1ccc(OCC(=O)Nc2ccc3c(c2)OCO3)c(Cl)c1 | – | – | – | – | – | –
COc1ccc(OC)c(C(c2nnnn2CCc2ccccc2)N2CCN(c3ccccc3)CC2)c1 (stereo unspecified) | -8.5 | – | – | – | – | –
C=CCSc1nnc(N2C(=O)C(O)=C(C(=O)c3ccco3)C2c2ccccc2F)s1 (stereo unspecified) | – | – | – | – | – | –
CC1CCc2nc(NC(=O)CN3CCN(c4ccccc4)CC3)sc2C1 (stereo unspecified) | – | – | – | – | – | –
CCCn1c2ccccc2c2cnn(CC(=O)NC3CCCC(C)C3C)c(=O)c21 (stereo unspecified) | – | – | – | – | – | –
CSc1ccccc1NC(=O)COC(=O)c1cnc(C)cn1 | – | – | – | – | · | –
CCOC(=O)c1nn(-c2ccc(Cl)cc2)c2nnc(Cc3ccccc3)c(=O)n12 | – | – | – | 10.2 | – | –
CCCN(CCC)S(=O)(=O)c1cccc(C(=O)Nc2ccc3c(c2)OCO3)c1 | – | – | – | – | – | –
OCCN(CCO)c1nc(N2CCCCC2)c2nc(N(CCO)CCO)nc(N3CCCCC3)c2n1 | – | · | – | – | · | 178.8
COc1ccc(C2=C(CN(C)C)C(c3ccccc3)c3ccccc3O2)cc1 (stereo unspecified) | – | – | – | 11.0 | – | –
C/C(=N/NS(=O)(=O)c1ccc(Cl)cc1)c1cccc(O)c1 | – | – | – | – | – | –
COc1ccc(-c2nc(SCC(=O)Nc3cc(C)on3)n[nH]2)cc1 | – | – | – | 10 | – | –
CCOc1ccccc1NC(=O)COC(=O)CC(C)(C)CC1=NS(=O)(=O)c2ccccc2N1 | – | – | – | – | – | –
SMILES | TMEM16A act | MPTP block | CRFBP-R2 block | NR3A LBD binder | ANO1 block | CRFBP-R2 agonist
CCCC(=O)OC(C(=O)Nc1cc(C(F)(F)F)ccc1Cl)c1ccccc1 (stereo unspecified) | – | – | – | – | – | –
O=C(N/N=C/c1nn(-c2ccccc2)cc1-c1ccc(Cl)cc1)c1ccncc1 | · | · | · | · | 25 | ·
COc1ccc(CNCCS(=O)(=O)NN2CCOCC2)cc1 | – | – | – | 17 | · | –
CSCCC(Nc1ncnc2ccc(Br)cc12)C(=O)O (stereo unspecified) | – | – | – | – | – | –
CCOC(=O)C(/C(C)=N/NC(=O)C1CC1c1ccccc1)C(C)C (stereo unspecified) | – | – | – | 15.9 | – | –
COc1ccc(OCC(=O)Nc2cc(-c3nn(C)c(=O)c4ccccc34)ccc2N2CCOCC2)cc1 | – | – | – | – | – | –
Cc1nc2ccc(NC(=O)c3cccs3)cc2s1 | – | – | – | – | – | –
COC(=O)c1sc(NC(=O)CC(C)C)c(C(=O)OC)c1C | – | – | – | 21 | – | –
COc1ccc(NCC(O)Cn2cnc3c2c(=O)n(C)c(=O)n3C)cc1 (stereo unspecified) | – | – | – | – | – | –
CN(N=Nc1ccc([N+](=O)[O-])cc1)c1ccccc1 | – | – | – | – | – | 83.7
C=CCOC(=O)C(C#N)c1nc2ccccc2nc1N1CCN(c2ccccc2OCC)CC1 (stereo unspecified) | – | – | 52.7 | – | – | –
